Screening data from PubChem BioAssay.
DUSP1 inh = inhibitors of human MKP-1 phosphatase; recombinant MKP-1, OMFP hydrolysis fluorescence; 65,000 tested, 0.15% active; inhibition, %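 (compounds tested at a single concentration somewhere between 10 and 100 µM)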; AID 374; P28562;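 active = inhibition above about 50%, limit read from the data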;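 also: 0% = DMSO max control wells and 100% = wells with enzyme stopped by NaOH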
Target sequence (P28562 whole entry, looked up): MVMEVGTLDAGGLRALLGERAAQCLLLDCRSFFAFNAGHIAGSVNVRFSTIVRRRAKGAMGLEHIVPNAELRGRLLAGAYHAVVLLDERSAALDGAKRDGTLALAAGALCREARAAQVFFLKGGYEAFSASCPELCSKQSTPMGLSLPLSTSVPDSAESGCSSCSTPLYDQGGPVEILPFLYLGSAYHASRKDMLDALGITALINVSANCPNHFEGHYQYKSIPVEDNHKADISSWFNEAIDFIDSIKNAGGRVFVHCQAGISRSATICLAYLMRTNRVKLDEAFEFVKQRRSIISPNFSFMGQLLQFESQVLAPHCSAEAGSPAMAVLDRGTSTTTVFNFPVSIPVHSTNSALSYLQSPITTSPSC
Cdc25B block = human M-phase inducer phosphatase 2 inhibition; 65,000 tested, 0.1% active; recombinant Cdc25B, OMFP fluorescence Ex485/Em525; inhibition, %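 (compounds tested at 10 µM final in the well)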; P30305; AID 368; in the data active = inhibition above about 50%
Hsp90 inh = displaces geldanamycin probe from tumor Hsp90; 64,000 tested, 0.35% active; NCI-N417 lysate Hsp90, Cy3B-geldanamycin FP displacement; P07900; AID 429; inhibition, % at 30 µM;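 active = inhibition above 50%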;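 also: 0% = tracer plus lysate wells and 100% = tracer alone without lysate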
ROCK2 inh = blocks human Rho kinase 2 activity; AID 604; 60,000 tested, 0.35% active; inhibition, % at 6 µM; O75116; purified ROCK2, Kinase-Glo ATP depletion luminescence;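 active = inhibition above the screen-wide mean inhibition plus 3 SD, cut at about 18% in these data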;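 also: plate controls were DMSO wells for no effect and Y-27632 control wells after no-enzyme background subtraction for full effect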
SK-BR-3 tox 24h = SK-BR-3 proliferation inhibitors; 41,000 tested, 0.47% active; SK-BR-3 viability, CellTiter-Glo ATP luminescence, 24 h; stronger effect = lower value; AID 847; viability, % at 10 µM;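 active = viability at or below the median of all test compounds minus 3 SD, in both replicates if run twice, cut at about 45% in these data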;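 also: 100% = median untreated cell wells and 0% = median positive control drug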
PKA inh = PKA (human) kinase inhibition; PKA Kemptide phosphorylation, Kinase-Glo ATP luminescence; inhibition, % at 6 µM; AID 524; 65,000 tested, 0.1% active; P17612;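 active = inhibition above the screen-wide mean inhibition plus 3 SD, cut at about 21% in these data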
* marks the source's active call; other numbers are inactive results. Most compounds without a hit are left out; they make up all but 1% or so of the library.

What do the screens show for `COCCN(CCOC)S(=O)(=O)c1ccc(C(=O)Nc2nnc(C)o2)cc1`?
DUSP1 inh: -5; Cdc25B block: -2; Hsp90 inh: 3; ROCK2 inh: -1; SK-BR-3 tox 24h: 19*; PKA inh: 1

How did C=CCn1c(SCC(N)=O)nnc1-c1ccccc1O do in these assays?
DUSP1 inh: -29; Cdc25B block: -3; Hsp90 inh: 0; ROCK2 inh: 3; SK-BR-3 tox 24h: 104; PKA inh: 4

What do the screens show for `COc1ccccc1N1CCN(c2nc(N)c(C#N)c(CC#N)c2C#N)CC1`?
DUSP1 inh: 27; Cdc25B block: -8; SK-BR-3 tox 24h: 114; PKA inh: 1

How did CCOC(=O)c1cnc(SCc2ccc(C)cc2)nc1N do in these assays?
DUSP1 inh: -7; Cdc25B block: -3; Hsp90 inh: -1; SK-BR-3 tox 24h: 87; PKA inh: -3

What do the screens show for `CC(C)CCN1CC(C(=O)N2CCN(c3ccc(F)cc3)CC2)CC1=O` (stereo unspecified)?
DUSP1 inh: 1; Cdc25B block: 9; Hsp90 inh: -5; ROCK2 inh: 129*; PKA inh: 3

Results for Cc1nnc2n(-c3ccccc3)c(=O)c3c4c(sc3n12)CCCC4 ?
DUSP1 inh: -25; Cdc25B block: -5; Hsp90 inh: -3; ROCK2 inh: 5; SK-BR-3 tox 24h: 83; PKA inh: 4

What do the screens show for `OC(COc1ccc2cc(Br)ccc2c1)CN1CCN(c2ccccn2)CC1` (stereo unspecified)?
DUSP1 inh: 10; Cdc25B block: -21; Hsp90 inh: -2; ROCK2 inh: 1; SK-BR-3 tox 24h: 81; PKA inh: 0

What do the screens show for `Oc1c(CN2CCCCC2)cc(Br)c2cccnc12`?
DUSP1 inh: -14; Cdc25B block: -10; Hsp90 inh: 2; ROCK2 inh: 4; SK-BR-3 tox 24h: 39*; PKA inh: 3

How did CC1CCN(S(=O)(=O)c2ccc3c(c2)c(=O)c(C(=O)NC2CCCC2)cn3C)CC1 do in these assays?
DUSP1 inh: 50*; Cdc25B block: -1; Hsp90 inh: 2; ROCK2 inh: 1; PKA inh: 2

What do the screens show for `Cn1c(NC(=O)c2ccc(C(C)(C)C)cc2)cc(=O)n(C)c1=O`?
DUSP1 inh: 12; Cdc25B block: -3; Hsp90 inh: -2; ROCK2 inh: -5; PKA inh: -5

How did Cn1c(=O)c2c(nc(Oc3ccc4c(c3)OCO4)n2Cc2ccc(Br)cc2)n(C)c1=O do in these assays?
DUSP1 inh: -6; Cdc25B block: -22; Hsp90 inh: 0; ROCK2 inh: 0; SK-BR-3 tox 24h: 92; PKA inh: -2

What do the screens show for `COC(=O)c1cc(NC(=O)c2c(Cl)nc3sccn23)cc(C(=O)OC)c1`?
DUSP1 inh: 3; Cdc25B block: 4; Hsp90 inh: 1; ROCK2 inh: 4; SK-BR-3 tox 24h: 26*; PKA inh: 4

What do the screens show for `CCCCCCOC(=O)C(C#N)c1nc2ccccc2nc1N1CCN(C)CC1` (stereo unspecified)?
DUSP1 inh: 4; Cdc25B block: -11; Hsp90 inh: -11; ROCK2 inh: 4; SK-BR-3 tox 24h: 4.9*; PKA inh: 10

What do the screens show for `COCc1nnc(NC(=O)c2ccc(S(=O)(=O)N(C)C3CCCCC3)cc2)o1`?
DUSP1 inh: -6; Cdc25B block: 1; Hsp90 inh: 3; ROCK2 inh: 0; SK-BR-3 tox 24h: 27*; PKA inh: 0

What do the screens show for `O=C(NCCc1ccccc1)/C(=N\O)c1ccccc1`?
DUSP1 inh: -17; Cdc25B block: 5; Hsp90 inh: 1; ROCK2 inh: 5; SK-BR-3 tox 24h: 102; PKA inh: 1

Results for CCc1nc2ccccc2c(C(=O)OC2CCOC2=O)c1C (stereo unspecified) ?
DUSP1 inh: 23; Cdc25B block: -7; Hsp90 inh: -1; ROCK2 inh: 5; PKA inh: 8

How did COc1ccc2c(Cl)c(C(N)=O)sc2c1 do in these assays?
DUSP1 inh: 11; Cdc25B block: -10; Hsp90 inh: -2; ROCK2 inh: 50*; SK-BR-3 tox 24h: 101; PKA inh: 29*

Results for Cc1ccc(CNc2ccc(N3CCOCC3)c(C(=O)O)c2)s1 ?
DUSP1 inh: -19; Cdc25B block: -1; Hsp90 inh: -2; ROCK2 inh: -11; SK-BR-3 tox 24h: 79; PKA inh: 12
